This note sets out measurements from PubChem BioAssay (NCI).

The panel holds about 83,000 compounds, 20% with a hit somewhere; the sample as a whole holds those more often.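 Note: values are percent growth. 100 is the growth of untreated cells, values between 100 and 0 indicate rising inhibition; between -100 and 0 indicates cell death.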 Unmarked numbers belong to inactive results. Activity calls are given as the source filed them. The calls were made as follows: active = growth percent below 10; inactive = the rest.

Some test systems named below: DU-145 prostate; K-562 leukemia; MALME-3M melanoma; MDA-MB-231 breast; RXF 393 renal; SF-268 CNS; SF-295 CNS; SF-539 CNS; UACC-257 melanoma; M14 melanoma.
Experiment in all cases: NCI-60 one-dose screen, 48 h (100 = growth as untreated, 0 = no growth, -100 = all killed)
What all share (settings): 10 µM unless noted

For `c1ccc(-c2n(Cc3ccc4ccccc4n3)cc[n+]2Cc2ccc3ccccc3c2)cc1`, the growth in the assay with DU-145 prostate was 28.2%; with K-562 leukemia, 5.02% (active); in the assay with MALME-3M melanoma, -20% (active); in the assay with MDA-MB-231 breast it was -6.39% (active); in the assay with RXF 393 renal it was -8.14% (active); with SF-268 CNS, 20.5%. Besides, the growth in the assay on SF-295 CNS is -7.2% (active); with SF-539 CNS it was 11.5%; with UACC-257 melanoma, -27.1% (active); in the assay on M14 melanoma, -24.8% (active).

In the case of `COc1ccc(-c2nnc(N3CCN(C(=O)CN4CCN(c5ccccc5)CC4)CC3)nc2-c2ccc(OC)cc2)cc1`, the growth is 57.8% in the assay with DU-145 prostate; 4.73% (active) with K-562 leukemia; 34.2% with MALME-3M melanoma; 65.1% with MDA-MB-231 breast; -9.53% (active) in the assay on RXF 393 renal; 52.8% with SF-268 CNS. In addition, the growth in the assay with SF-295 CNS is -23% (active); in the assay with SF-539 CNS it was 46.6%; in the assay on UACC-257 melanoma, 31.2%; with M14 melanoma, 49%.

As for `COC(=O)c1cc2c3c(cc(O)c2[nH]1)N(C(=O)C1Cc2cc(OC)c(OC)c(OC)c2N1)CC3CCl` (stereo not given), the growth in the assay with DU-145 prostate was -99.1% (active); in the assay with K-562 leukemia, 1.56% (active); in the assay on MALME-3M melanoma it was -58.1% (active); in the assay with MDA-MB-231 breast, -41.3% (active); in the assay with RXF 393 renal, -99.4% (active); in the assay on SF-268 CNS it was -5.75% (active). The growth in the assay with SF-295 CNS was -40.6% (active); with SF-539 CNS it was -74.7% (active); with UACC-257 melanoma, -72.3% (active); with M14 melanoma it was -25.1% (active).

Regarding `Cc1nc(C)c(C)nc1C`, the growth in the assay on DU-145 prostate was 108%; in the assay with K-562 leukemia, 93.1%; with MALME-3M melanoma, 102%; with MDA-MB-231 breast, 108%; in the assay on RXF 393 renal, 120%; with SF-268 CNS it was 105%. Moreover, the growth with SF-295 CNS is 107%; in the assay on SF-539 CNS, 104%; in the assay with UACC-257 melanoma it was 88.1%; in the assay on M14 melanoma, 101%.

On to `CC(C)(C)CC(C)(C)Cc1ccc(OCCOCC[N+](C)(C)Cc2ccccc2)cc1`, for which the growth in the assay on DU-145 prostate is 53.4%; in the assay on K-562 leukemia, 9.56% (active); with MALME-3M melanoma, -40.2% (active); in the assay with MDA-MB-231 breast, -26.7% (active); in the assay on RXF 393 renal it was 16.5%; in the assay with SF-268 CNS, 20.7%. Moreover, the growth with SF-295 CNS was 73.5%; with SF-539 CNS it was 30.9%; in the assay with UACC-257 melanoma, 2.66% (active); in the assay with M14 melanoma, 7.33% (active).

In the case of `C=C1C(=O)O[C@H]2[C@H]1CC/C(COC(=O)NCc1nc3ccccc3[nH]1)=C\CC[C@@]1(C)O[C@@H]21`, the growth in the assay with DU-145 prostate is 80.1%; in the assay on K-562 leukemia it was 24.7%; in the assay on MALME-3M melanoma it was 86.8%; with MDA-MB-231 breast, 90.8%; in the assay with RXF 393 renal, 67.2%; in the assay with SF-268 CNS it was 105%. For the same compound, the growth in the assay on SF-295 CNS was 106%; in the assay with SF-539 CNS it was 77.9%; in the assay on UACC-257 melanoma, 94.9%; with M14 melanoma, 77.5%.

Take `CCOCc1cc(C(C)(C)C)ccc1O`: the growth was 110% in the assay on DU-145 prostate; 101% with K-562 leukemia; 104% in the assay with MALME-3M melanoma; 105% in the assay with MDA-MB-231 breast; 109% in the assay on RXF 393 renal; 105% in the assay on SF-268 CNS. The growth in the assay on SF-295 CNS is 105%; with SF-539 CNS, 103%; in the assay with UACC-257 melanoma, 89.3%; in the assay on M14 melanoma, 104%.

For the compound `Nc1cc(N)nc(SCC(=O)O)n1`, the growth in the assay with DU-145 prostate was 104%; in the assay with K-562 leukemia, 101%; in the assay with MALME-3M melanoma it was 103%; with MDA-MB-231 breast, 95.4%; in the assay on RXF 393 renal, 115%; in the assay with SF-268 CNS, 101%. Moreover, the growth with SF-295 CNS is 106%; in the assay on SF-539 CNS, 102%; with UACC-257 melanoma, 84.8%; in the assay with M14 melanoma, 102%.

For `COc1cc(/C=N/Nc2nc(-c3ccc(F)cc3)c(C#N)c(N3CCOCC3)n2)ccc1O`, the growth in the assay with DU-145 prostate was 96.3%; with K-562 leukemia it was 85.3%; in the assay on MALME-3M melanoma, 122%; in the assay with MDA-MB-231 breast it was 99.8%; in the assay on RXF 393 renal, -0.23% (active); with SF-268 CNS, 99.8%. In addition, the growth with SF-295 CNS is 106%; in the assay on SF-539 CNS it was 93.7%; in the assay with UACC-257 melanoma, 102%; with M14 melanoma it was 114%.

On to `COc1cc(NCC(=O)Nc2cc(Nc3cccc(C(F)(F)F)c3)ncn2)c(Cl)c(OC)c1Cl`, for which the growth in the assay with DU-145 prostate is 97.4%; in the assay on K-562 leukemia, 85.6%; with MALME-3M melanoma it was 115%; with MDA-MB-231 breast, 78.2%; in the assay on RXF 393 renal it was 114%; in the assay with SF-268 CNS it was 98.9%. Also, the growth with SF-295 CNS was 75%; in the assay with SF-539 CNS it was 101%; with UACC-257 melanoma, 88.2%; in the assay on M14 melanoma it was 93.1%.

Turning to `COc1cc(-c2nn(-c3ccc(Br)cc3)cc2CO)ccc1O`, the growth in the assay with DU-145 prostate was 93.6%; in the assay with K-562 leukemia it was 74.2%; with MALME-3M melanoma it was 119%; in the assay on MDA-MB-231 breast it was 68.9%; in the assay on RXF 393 renal it was 116%; in the assay with SF-268 CNS, 77.7%. For the same compound, the growth is 98.6% in the assay on SF-295 CNS, 92% in the assay on SF-539 CNS, 90.7% with UACC-257 melanoma and 102% in the assay with M14 melanoma.

As for `Nc1ccccc1NS(=O)(=O)c1ccc(Cl)cc1`, the growth was 94.2% in the assay with DU-145 prostate; 95.9% in the assay on K-562 leukemia; 87.5% in the assay on MALME-3M melanoma; 98.2% with MDA-MB-231 breast; 115% with RXF 393 renal; 93.5% in the assay with SF-268 CNS. For the same compound, the growth in the assay with SF-295 CNS was 101%; with SF-539 CNS it was 95.6%; in the assay on UACC-257 melanoma, 98.4%; in the assay with M14 melanoma, 97.1%.
